Assay [1] in a line: Quantitative High-Throughput drug screen in 47 multiple myeloma cell lines against the NCATS MIPE library collection: U266_ATCC cell viability assay (AID 1919864). Note: nearly all actives have a fitted effect of over 35% in size. Note: potency is the fitted concentration of half-maximal effect. The method in brief: (§1)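 500 cells/well per myeloma line exposed to pinned MIPE 4.0 compounds for 48 h at 37 °C, 5% CO2. Viability read as ATP by CellTiter-Glo luminescence, normalised to DMSO-only (100%) and media-only (0%) wells.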

The nature of assay [2]: Quantitative High-Throughput drug screen in 47 multiple myeloma cell lines against the NCATS MIPE library collection: XG6_PLB cell viability assay (AID 1919865). Note: nearly all actives have a fitted effect of over 40% in size. Note: potency is the fitted concentration of half-maximal effect. In short, it runs like this: as §1
The nature of assay [3]: Quantitative High-Throughput drug screen in 47 multiple myeloma cell lines against the NCATS MIPE library collection: XG1_PLB cell viability assay (AID 1919866). Note: nearly all actives have a fitted effect of over 35% in size. Note: potency is the fitted concentration of half-maximal effect. The method in brief:
as §1

Assay [4] can be described thus: Quantitative High-Throughput drug screen in 47 multiple myeloma cell lines against the NCATS MIPE library collection: VP6_DJ cell viability assay (AID 1919867). Note: nearly all actives have a fitted effect of over 40% in size. Note: potency is the fitted concentration of half-maximal effect. The method in brief:
as §1

Assay [5] can be described thus: Quantitative High-Throughput drug screen in 47 multiple myeloma cell lines against the NCATS MIPE library collection: RPMI8226_ATCC cell viability assay (AID 1919871). Note: nearly all actives have a fitted effect of over 30% in size. Note: potency is the fitted concentration of half-maximal effect. In short, it runs like this: as §1
The nature of assay [6]: Quantitative High-Throughput drug screen in 47 multiple myeloma cell lines against the NCATS MIPE library collection: OPM2_DSMZ cell viability assay (AID 1919872). Note: nearly all actives have a fitted effect of over 30% in size. Note: potency is the fitted concentration of half-maximal effect. The method in brief:
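CellTiter-Glo luminescence (ATP) after 48 h compound exposure, 37C/5% CO2; 500 cells/well; MIPE 4.0 approved/investigational drugs pinned in; DMSO = 100%, media only = 0% viability.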

Assay [7] is described as follows: Quantitative High-Throughput drug screen in 47 multiple myeloma cell lines against the NCATS MIPE library collection: UTMC2_PLB cell viability assay (AID 1919868). Note: nearly all actives have a fitted effect of over 55% in size. Note: potency is the fitted concentration of half-maximal effect. The method in brief: as §1
Assay [8] is described as follows: Quantitative High-Throughput drug screen in 47 multiple myeloma cell lines against the NCATS MIPE library collection: PE2_PLB cell viability assay (AID 1919869). Note: nearly all actives have a fitted effect of over 35% in size. Note: potency is the fitted concentration of half-maximal effect. The method in brief:
as §1

Assay [9] is described as follows: Quantitative High-Throughput drug screen in 47 multiple myeloma cell lines against the NCATS MIPE library collection: PCM6_Riken cell viability assay (AID 1919870). Note: nearly all actives have a fitted effect of over 30% in size. Note: potency is the fitted concentration of half-maximal effect. In short, it runs like this:
as §1

A short description of assay [10]: Quantitative High-Throughput drug screen in 47 multiple myeloma cell lines against the NCATS MIPE library collection: KMS11_JCRBsus cell viability assay (AID 1919873). Note: nearly all actives have a fitted effect of over 50% in size. Note: potency is the fitted concentration of half-maximal effect. The method in brief: as §1
The nature of assay [11]: Quantitative High-Throughput drug screen in 47 multiple myeloma cell lines against the NCATS MIPE library collection: KMS28BM_JCRB cell viability assay (AID 1919874). Note: nearly all actives have a fitted effect of over 35% in size. Note: potency is the fitted concentration of half-maximal effect. The method in brief: as §1
Assay [12] is described as follows: KB-3-1 P-gp reporter qHTS against the NCATS DSHEA and TCM libraries (AID 1919975). Note: 0% is about no effect. In short, it runs like this:
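Cell viability qHTS: 500 KB-3-1 cells/well, substances in titration, ~72 h, 37C; luminescent CellTiter-Glo read.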

A short description of assay [13]: qHTS Counterscreen for compound interference against the NCATS DSHEA and TCM libraries (AID 1919978).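 Note: compounds preincubated with 1 µM D-luciferin or buffer before detection reagent; % of control where 0% means no effect.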 Particulars: firefly luciferase detection reagent interference, luminescence. In short, it runs like this:
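Interference check: test samples were incubated with D-luciferin (final 1 uM) or buffer only for 15 min, room temperature, in a qHTS titration up to 39.8 uM, then developed with detection reagent and read by luminescence.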

A short description of assay [14]: Dual reporter qHTS for agonist of Pregnane X Receptor (hPXR) against the NCATS DSHEA and TCM libraries: Fluorescence readout (AID 1920058). Note: 0% is about no effect. The method in brief:
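hPXR-Luc HepG2 cells, 2000/well in charcoal-stripped serum, attached 5 h, dosed for ~24 h at 37 °C. Fluorescence read is CellTiter-Fluor viability (Ex/Em 405/540 nm); rifampicin positive, tetraoctyl ammonium bromide (92 µM) cytotoxicity controls.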

Assay [15] concerns the target Nuclear receptor subfamily 1 group I member 2 (Homo sapiens) (UniProt O75469). The experiment in a line: Dual reporter qHTS for agonist of Pregnane X Receptor (hPXR) against the NCATS DSHEA and TCM libraries: Luminescence readout (AID 1920059). Note: 0% is about no effect. In short, it runs like this: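 hPXR-Luc HepG2 cells, 2000/well in 5% charcoal-stripped FBS medium, attached 5 h, then exposed 24 h at 37C to compounds. Viability by CellTiter-Fluor, then luciferase luminescence with ONE-Glo.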

Values without a mark were called inactive. Results filed as inconclusive are left out. The source made the active and inactive calls. Calls come from the whole dose curve; as a rule, active = well fitted curve in the direction sought with a large enough effect; inconclusive = small, poorly fitted or top-dose-only effect, or another doubt; inactive = no such curve, though single readings can be large; an effect the other way counts as inactive or inconclusive.

Nuclear receptor subfamily 1 group I member 2 (Homo sapiens), sequence (O75469 whole entry, looked up): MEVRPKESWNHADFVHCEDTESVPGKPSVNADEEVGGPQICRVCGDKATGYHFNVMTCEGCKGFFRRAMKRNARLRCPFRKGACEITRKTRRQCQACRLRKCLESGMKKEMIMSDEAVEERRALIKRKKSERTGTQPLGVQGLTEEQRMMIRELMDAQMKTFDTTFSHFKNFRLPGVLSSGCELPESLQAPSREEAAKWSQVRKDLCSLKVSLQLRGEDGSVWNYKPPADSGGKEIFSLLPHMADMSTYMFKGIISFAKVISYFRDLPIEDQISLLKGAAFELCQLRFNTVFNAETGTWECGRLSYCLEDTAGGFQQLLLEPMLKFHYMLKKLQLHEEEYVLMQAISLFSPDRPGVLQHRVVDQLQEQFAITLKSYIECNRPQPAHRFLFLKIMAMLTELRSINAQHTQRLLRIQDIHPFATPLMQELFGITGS

Turning to `Cc1cn([C@H]2C=C[C@@H](CO)O2)c(=O)[nH]c1=O`, the Potency entry in assay [1], in assay [3], in assay [4], in assay [5] and in [6] was “inactive” throughout. Further, in assay [2], the Potency is 3.82 µM (active).

With `CCN1CCCC1CNC(=O)c1cc(S(=O)(=O)CC)c(N)cc1OC` (stereo not given), the Potency entry in assay [1], in assay [2], in assay [3], in assay [4], in assay [7] and in assay [8] was “inactive” each time. For the same compound, the Potency entry in assay [9], in [5], in [6], in assay [10] and in [11] was “inactive” throughout.

For the compound `CC[C@@]1(O)C(=O)OCc2c1cc1n(c2=O)Cc2cc3c(CN(C)C)c(O)ccc3nc2-1`, the Potency in assay [1] is 13.2 µM (active); in [2] it was 0.0132 µM (active); in assay [3], 0.0743 µM (active); in [4], 1.48 µM (active); in assay [7] it was 0.0526 µM (active); in assay [8], 0.662 µM (active). Also, the Potency in assay [9] was 1.66 µM (active); in [5], 14.8 µM (active); in assay [10] it was 3.72 µM (active); in [11], 0.662 µM (active).

For the compound `CCC1(c2ccccc2)C(=O)NCNC1=O`, the Potency in [1] was 2.96 µM (active); in assay [2], 2.09 µM (active); in [3], 2.96 µM (active); in assay [4], 4.69 µM (active); in assay [8], 2.96 µM (active); in assay [9], 3.72 µM (active). For the same compound, the Potency entry in assay [10] and in [11] was “inactive” in each case.

Turning to `CN1CCC(=C2c3ccccc3C=Cc3ccccc32)CC1`, the Potency in assay [1] was 16.6 µM (active); in [2] it was 8.33 µM (active); in [3], 13.2 µM (active); in assay [4], 16.6 µM (active); in assay [7], 13.2 µM (active); in [8] it was 23.5 µM (active). The Potency in [9] was 18.7 µM (active). Also, in [6], the Potency entry was “inactive”.

Regarding `CNCCCC12CCC(c3ccccc31)c1ccccc12`, the Potency was 16.6 µM (active) in assay [1]; 18.7 µM (active) in assay [2]; 26.4 µM (active) in assay [3]; 20.9 µM (active) in [4]; 23.5 µM (active) in assay [8]; 23.5 µM (active) in assay [9]. Also, the Potency is 20.9 µM (active) in assay [5], 23.5 µM (active) in [6], 9.35 µM (active) in assay [10] and 16.6 µM (active) in assay [11].

In the case of `Cn1ccc2cc3c(cc21)CCN3C(=O)Nc1cccnc1`, the results for the Potency in [2], in assay [4] and in assay [9] were 11.8 µM (active), 14.8 µM (active) and 23.5 µM (active), respectively. Besides, the Potency result in [5] was “inactive”.

Turning to `COc1cc2c(c(OC)c1OC)-c1ccc(OC)c(=O)cc1[C@@H](NC(C)=O)CC2`, the Potency entry in [2], in [3], in assay [4], in [7], in assay [8] and in assay [9] was “inactive” in each case. For the same compound, the Potency result in assay [6] and in assay [10] was “inactive” throughout.

Consider `OCCN1CCN(CCCN2c3ccccc3Sc3ccc(C(F)(F)F)cc32)CC1`, for which the Potency in assay [2] was 23.5 µM (active); in [3], 20.9 µM (active); in [4], 16.6 µM (active); in [8] it was 20.9 µM (active); in assay [9], 23.5 µM (active); in [5], 16.6 µM (active). The figures for the Potency in assay [10] and in assay [11] were 13.2 µM (active) and 23.5 µM (active), respectively. Moreover, in assay [6], the Potency entry is “inactive”.

On to `CC12CC3CC(C)(C1)CC(N)(C3)C2`, for which the Potency in assay [2] is 20.9 µM (active); in [3], 23.5 µM (active); in [4] it was 18.7 µM (active); in assay [9], 20.9 µM (active); in assay [11], 2.64 µM (active).

Turning to `O=C(c1ccc(OCCN2CCCCC2)cc1)c1c(-c2ccc(O)cc2)sc2cc(O)ccc12`, the Potency in assay [2] was 20.9 µM (active); in [4], 16.6 µM (active); in [9] it was 18.7 µM (active); in [5], 14.8 µM (active); in [10], 16.6 µM (active); in assay [11], 23.5 µM (active).

As to `CN(C)CCOC(c1ccccc1)c1ccccc1`, the Potency in [3] is 7.43 µM (active); in [4], 6.62 µM (active); in [7], 10.5 µM (active); in assay [8], 7.43 µM (active); in assay [9], 8.33 µM (active); in assay [11], 5.9 µM (active). Also, the Potency result in assay [5] and in assay [6] was “inactive” throughout.

As for `O=c1c(O)c(-c2ccc(O)c(O)c2)oc2cc(O)cc(O)c12`, the Potency in [2] is 16.6 µM (active); in assay [3], 18.7 µM (active); in [4] it was 16.6 µM (active); in assay [8], 18.7 µM (active); in assay [9], 18.7 µM (active). Further, the Potency result in assay [5] and in [11] was “inactive” throughout. Besides, the compound was classed as inactive in assay [12], in assay [14] and in assay [15]. The max response in assay [13] was -0.891%.

`CN(C)c1nc(N(C)C)nc(N(C)C)n1`: the Potency result in [3], in assay [7], in assay [8] and in assay [11] was “inactive” each time.

Turning to `NC(CO)C(=O)NNCc1ccc(O)c(O)c1O` (stereo not given), the Potency result in assay [2], in assay [3] and in assay [9] was “inactive” in each case. Besides, the Potency in assay [11] was 23.5 µM (active).

Regarding `CC(C)NCC(O)COc1ccc(CCOCC2CC2)cc1` (stereo not given), the Potency entry in [3], in assay [7], in assay [8], in assay [9], in [5] and in assay [6] was “inactive” throughout. In addition, the Potency result in [11] is “inactive”.

As to `O=C(CCCN1CCC(O)(c2ccc(Cl)cc2)CC1)c1ccc(F)cc1`, the Potency entry in assay [6] was “inactive”. Moreover, the Potency in assay [10] was 23.5 µM (active).

`Fc1ccc([C@@H]2CCNC[C@H]2COc2ccc3c(c2)OCO3)cc1`: the Potency entry in [3] and in [9] was “inactive” in each case. In addition, the Potency is 23.5 µM (active) in assay [10] and 20.9 µM (active) in assay [11].

Source of the values: PubChem BioAssay (NCATS).
